According to PubChem BioAssay (NCI):
About 79,000 compounds went through this panel and 15% of them were active in at least one assay; those are over-represented in the sample as a whole. Rule as the data show it: active = growth inhibition above about 70%; inactive = the rest.

Columns and labels:
[1] = NCI Yeast Anticancer Drug Screen. Data for the rad50 strain (AID 155);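 also: 0% = growth of vehicle-only cultures of the same strain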; conditions: S. cerevisiae rad50 strain growth inhibition; at 50.0 µM; stronger effect = higher value
How it was run: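 Relative growth inhibition (compound vs vehicle) was measured in yeast with a defined repair-gene alteration.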

[2] = NCI Yeast Anticancer Drug Screen. Data for the mec2-1 strain (AID 157); conditions: S. cerevisiae mec2-1 strain, at 50.0 µM, stronger effect = higher value
How it was run: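 Growth inhibition is read against vehicle-treated controls after compound exposure of the mec2-1 yeast strain, which is defective in DNA damage repair or cell cycle control.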

[3] = NCI Yeast Anticancer Drug Screen. Data for the sgs1 mgt1 strain (AID 161);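 also: 0% = growth of cultures given vehicle only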; conditions: S. cerevisiae sgs1 mgt1 strain, at 50.0 µM, stronger effect = higher value
How it was run: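 This yeast growth screen uses a strain with defined DNA-repair lesions; compound-treated growth is compared with vehicle-treated growth.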

[4] = NCI Yeast Anticancer Drug Screen. Data for the cln2 rad14 strain (AID 165);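 also: 0% = growth equal to vehicle treated cultures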; conditions: S. cerevisiae cln2 rad14 strain, at 50.0 µM, stronger effect = higher value
How it was run: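 Growth inhibition, relative to vehicle-treated controls, is the read-out. The test organism is a yeast strain with defined genetic alterations, cln2 rad14.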

[5] = NCI Yeast Anticancer Drug Screen. Data for the bub3 strain (AID 167); conditions: S. cerevisiae bub3 mutant strain, at 50.0 µM, stronger effect = higher value
How it was run: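 Screening used yeast with an engineered genetic alteration affecting cell cycle control. Compound-exposed cultures were compared with vehicle cultures, and reduced growth was taken as inhibition.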

[6] = NCI Yeast Anticancer Drug Screen. Data for the mlh1 rad18 strain (AID 175); conditions: S. cerevisiae mlh1 rad18 strain growth inhibition; at 50.0 µM; stronger effect = higher value
How it was run: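 Cells of a genetically altered yeast strain, deficient in DNA damage repair, were treated with compound. Their growth was then compared with that of vehicle-treated cultures to give inhibition.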

Measured: growth inhibition

COc1ccc([N+](=O)[O-])cc1NC(=O)c1ccc(Cl)cc1
inactive: [1] 12% | [2] 29.7% | [3] 35.6% | [4] 16.9% | [5] 28% | [6] 34.8%

CCCCCOC(=S)S
inactive: [1] -2.6% | [2] 11.8% | [3] 32.7% | [4] -12.1% | [5] 13.4% | [6] 29.9%

NS(=O)(=O)c1ccc(NC(NC(=O)C(C(F)(F)F)C(F)(F)F)(C(F)(F)F)C(F)(F)F)cc1
inactive: [1] 16.6% | [2] 15.1% | [3] -6.2% | [4] -8.25% | [5] 5.15% | [6] -0.8%

CCOC(=O)C1=NN(c2ccccc2)C(=O)/C1=C\n1ccc(=O)[nH]c1=S
inactive: [1] -32.5% | [2] -43.8% | [3] -44.5% | [4] -36.1% | [5] -25.9% | [6] -60.8%

COC(=O)CCCCCCCCC(=O)OC
inactive: [1] 8.9% | [2] 33.8% | [3] 8.8% | [4] 8.95% | [5] 25.8% | [6] 7.15%

CCC(O)C(CC)CC (stereo not given)
inactive: [1] 13.8% | [2] -19.7% | [3] -4.2% | [4] 17% | [5] -10.2% | [6] 14.9%

Nc1ccc(CC(N)C(=O)O)cc1 (stereo not given)
inactive: [1] -2.7% | [2] -12.8% | [3] -22.3% | [4] -5.6% | [5] -6.55% | [6] -13.3%

COc1ccc(C(Cl)=C(c2ccc(OCCN(C)C)cc2)c2ccc(OCCN(C)C)cc2)cc1
inactive: [1] 29.7% | [2] 15.6% | [3] 40.1% | [4] 28.8% | [5] 28.4% | [6] 20.1%

CN(C)c1nc(N/N=C\C(O)C(O)C(O)C(O)CO)nc(N(C)C)n1 (stereo not given)
inactive: [1] -1.55% | [2] 2.45% | [3] -7.1% | [4] 1.15% | [5] 32.1% | [6] 9%

c1ccc(CCc2ccccn2)nc1
inactive: [1] 22.9% | [2] 0.8% | [3] -13.6% | [4] 7.2% | [5] 9.5% | [6] 1.45%

CCOC(=O)Nc1ccc(S(=O)(=O)c2ccc(Nc3ccnc4cc(Cl)ccc34)cc2)cc1
inactive: [1] 17.1% | [2] 10.2% | [3] 27.2% | [4] -35.8% | [5] 5.45% | [6] 47.8%

COC1/C=C/OC2(C)Oc3c(C)c(O)c4c(O)c(c(/C=N/N5CCN(Cc6cccc(C(F)(F)F)c6)CC5)c(O)c4c3C2=O)NC(=O)C(C)=C/C=C/C(C)C(O)C(C)C(O)C(C)C(OC(C)=O)C1C (stereo not given)
inactive: [1] 11.7% | [2] 30.7% | [3] 35.3% | [4] 27.2% | [5] 11.8% | [6] 43.1%

Nc1ccc(NC(=O)Nc2ccc(N)cc2)cc1
inactive: [1] 24.5% | [2] 4.3% | [3] 16.8% | [4] 9.15% | [5] 10.8% | [6] 20.4%

CCc1cc(C)cc(C(C)(C)C)c1
inactive: [1] 12.4% | [2] -17.8% | [3] 25.1% | [4] 7.15% | [5] -8.35% | [6] 22%

Cc1cc(C)nc(NS(=O)(=O)c2ccc(NC(=O)c3ccc(Cl)c4c(Nc5ccc(S(=O)(=O)Nc6nc(C)cc(C)n6)cc5)c5ccccc5nc34)cc2)n1
inactive: [1] 28.1% | [2] 41.3% | [3] 27.8% | [4] 34.2% | [5] 27.8% | [6] 30.4%

Cc1ccc(C(C)(O)C2CC2)cc1 (stereo not given)
inactive: [1] -11.4% | [2] -33.8% | [3] -18.4% | [4] 18.6% | [5] -35.8% | [6] 18.1%

CC(=O)Oc1ccc(C(C)C)cc1
inactive: [1] -9.55% | [2] -30.9% | [3] -25.3% | [4] -13.6% | [5] -11.2% | [6] -1.6%

COc1cccc(/C=C2\CCC(C)(CN(C)C)C2=O)c1 (stereo not given)
inactive: [1] 32.9% | [2] 9.1% | [3] 38.9% | [4] 29.2% | [5] 13.2% | [6] 29.9%

N=C(N)SCC(=O)c1ccc([N+](=O)[O-])cc1
inactive: [1] -6.65% | [2] 4.95% | [3] 1.35% | [4] -0.4% | [5] 3.85% | [6] 5.8%

CC(=O)NC1C(O)C(NC(C)=O)C(OC(C)=O)C(OC(C)=O)C1OC(C)=O (stereo not given)
inactive: [1] 33.4% | [2] -9.7% | [3] 4.1% | [4] -15.4% | [5] -0.15% | [6] 1.35%
